Laboratory results taken from PMC10812921, “Transcriptional Coactivator BOB1 (OBF1, OCA-B) Modulates the Specificity of DNA Recognition by the POU-Domain Factors OCT1 and OCT2 in a Monomeric Configuration”.

What was measured:
POU1 (OCT1 POU domain) = POU1 (OCT1 POU domain) (human, UniProt P14859 260-458); assay: EMSA-SELEX-seq; no BOB1; 20 mM Tris-HCl pH 7.6, 140 mM NaCl, 10% glycerol, 0.5 mM EDTA, 0.05% Triton X-100, 0.1 mg/mL BSA, 0.1 mg/mL poly(dI-dC), 5 mM DTT, room temperature, 20 min; high values mean tight binding; conditions: protein: recombinant; dsDNA, one strand shown
Method in brief: (§1)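 After expression in E. coli BL21, tagged POU-domain proteins were purified under denaturing conditions and then renatured. Each binding reaction held 30 ng protein and 300 ng of a PCR-amplified double-stranded random 35-nt library in 20 μL Tris–HCl pH 7.6 binding buffer, with or without 28 ng coactivator protein, for 20 min at RT. Bands holding complexes were cut from native 6% PAGE, eluted and PCR-amplified across four rounds, and the output was Illumina-sequenced. The value given for binding preference is the share, in percent, of sequenced 8-mers fitting a motif pattern.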

POU2 (OCT2 POU domain) = target: T1, POU2 (OCT2 POU domain) (human, UniProt P09086 175-386); assay: as above; conditions: protein: recombinant; dsDNA, one strand shown
T1 sequence: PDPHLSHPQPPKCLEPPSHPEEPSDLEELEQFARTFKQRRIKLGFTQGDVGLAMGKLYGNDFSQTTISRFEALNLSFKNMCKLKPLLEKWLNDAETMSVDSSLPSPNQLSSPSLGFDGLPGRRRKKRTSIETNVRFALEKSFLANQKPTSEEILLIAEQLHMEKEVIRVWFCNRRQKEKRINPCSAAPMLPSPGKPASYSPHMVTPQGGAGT
Method in brief: as §1

[1] = target: POU1 (OCT1 POU domain);BOB1 (OBF1, OCA-B) (human;human, UniProt P14859;Q16633 260-458;1-256, |); assay: EMSA-SELEX-seq; with BOB1 (ternary complex band); 20 mM Tris-HCl pH 7.6, 140 mM NaCl, 10% glycerol, 0.5 mM EDTA, 0.05% Triton X-100, 0.1 mg/mL BSA, 0.1 mg/mL poly(dI-dC), 5 mM DTT, room temperature, 20 min; high values mean tight binding; conditions: protein: recombinant;recombinant; copies: 1;1; dsDNA, one strand shown
Method in brief: as §1

[2] = target: T2, POU2 (OCT2 POU domain);BOB1 (OBF1, OCA-B) (human;human, UniProt P09086;Q16633 175-386;1-256, |); assay: as above; conditions: protein: recombinant;recombinant; copies: 1;1; dsDNA, one strand shown
T2 sequence 1: T1 sequence
T2 sequence 2: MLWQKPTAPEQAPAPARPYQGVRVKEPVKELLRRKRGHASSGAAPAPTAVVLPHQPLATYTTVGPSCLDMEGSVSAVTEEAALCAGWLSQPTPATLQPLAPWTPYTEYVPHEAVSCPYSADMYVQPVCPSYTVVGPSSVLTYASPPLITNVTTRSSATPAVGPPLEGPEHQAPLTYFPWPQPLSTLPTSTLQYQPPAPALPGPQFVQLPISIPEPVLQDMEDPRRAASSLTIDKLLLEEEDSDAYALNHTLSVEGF
Method in brief: as §1

POU1 (OCT1 POU domain), sequence (P14859 260-458): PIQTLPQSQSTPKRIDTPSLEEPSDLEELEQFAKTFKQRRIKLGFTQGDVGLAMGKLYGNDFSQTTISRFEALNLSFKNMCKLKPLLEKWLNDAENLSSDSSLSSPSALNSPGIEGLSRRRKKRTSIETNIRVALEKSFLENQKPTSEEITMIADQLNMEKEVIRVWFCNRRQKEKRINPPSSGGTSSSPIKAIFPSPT

Sequence	binding signal (POU1 (OCT1 POU domain))	binding signal (POU2 (OCT2 POU domain))	binding signal [1]	binding signal [2]
AAAGTAAC	0.0439 % of ANNNNAAN 8-mers	0.0437 % of ANNNNAAN 8-mers	0.0605 % of ANNNNAAN 8-mers	0.0537 % of ANNNNAAN 8-mers
ACTATAAG	0.029 % of ANNNNAAN 8-mers	0.0339 % of ANNNNAAN 8-mers	0.03 % of ANNNNAAN 8-mers	0.0314 % of ANNNNAAN 8-mers
AAATAAAG	0.156 % of ANNNNAAN 8-mers	0.151 % of ANNNNAAN 8-mers	0.168 % of ANNNNAAN 8-mers	0.171 % of ANNNNAAN 8-mers
ATGTGAAA	0.0671 % of ANNNNAAN 8-mers	0.0748 % of ANNNNAAN 8-mers	0.0687 % of ANNNNAAN 8-mers	0.0718 % of ANNNNAAN 8-mers
ATGGTAAA	0.182 % of ANNNNAAN 8-mers	0.191 % of ANNNNAAN 8-mers	0.105 % of ANNNNAAN 8-mers	0.106 % of ANNNNAAN 8-mers
ATCGGAAC	0.0175 % of ANNNNAAN 8-mers	0.0242 % of ANNNNAAN 8-mers	0.023 % of ANNNNAAN 8-mers	0.0231 % of ANNNNAAN 8-mers
AAAGTAAT	0.103 % of ANNNNAAN 8-mers	0.14 % of ANNNNAAN 8-mers	0.11 % of ANNNNAAN 8-mers	0.0941 % of ANNNNAAN 8-mers
ACGAGAAC	0.0179 % of ANNNNAAN 8-mers	0.0178 % of ANNNNAAN 8-mers	0.0156 % of ANNNNAAN 8-mers	0.0165 % of ANNNNAAN 8-mers
ATTTCAAT	0.238 % of ANNNNAAN 8-mers	0.268 % of ANNNNAAN 8-mers	0.174 % of ANNNNAAN 8-mers	0.142 % of ANNNNAAN 8-mers
ATTTTAAC	0.0812 % of ANNNNAAN 8-mers	0.0921 % of ANNNNAAN 8-mers	0.0652 % of ANNNNAAN 8-mers	0.0652 % of ANNNNAAN 8-mers
ACAAGAAC	0.0214 % of ANNNNAAN 8-mers	0.0201 % of ANNNNAAN 8-mers	0.0144 % of ANNNNAAN 8-mers	0.0297 % of ANNNNAAN 8-mers
ACGGCAAG	0.0206 % of ANNNNAAN 8-mers	0.027 % of ANNNNAAN 8-mers	0.0211 % of ANNNNAAN 8-mers	0.0239 % of ANNNNAAN 8-mers
ACTCCAAT	0.0294 % of ANNNNAAN 8-mers	0.0219 % of ANNNNAAN 8-mers	0.0242 % of ANNNNAAN 8-mers	0.0231 % of ANNNNAAN 8-mers
AGGGGAAT	0.11 % of ANNNNAAN 8-mers	0.121 % of ANNNNAAN 8-mers	0.089 % of ANNNNAAN 8-mers	0.11 % of ANNNNAAN 8-mers
AACGCAAT	0.0347 % of ANNNNAAN 8-mers	0.0351 % of ANNNNAAN 8-mers	0.0242 % of ANNNNAAN 8-mers	0.0314 % of ANNNNAAN 8-mers
ACGCCAAA	0.0133 % of ANNNNAAN 8-mers	0.0219 % of ANNNNAAN 8-mers	0.016 % of ANNNNAAN 8-mers	0.0223 % of ANNNNAAN 8-mers
ATTCGAAT	0.117 % of ANNNNAAN 8-mers	0.137 % of ANNNNAAN 8-mers	0.08 % of ANNNNAAN 8-mers	0.102 % of ANNNNAAN 8-mers
ATTGAAAG	0.0603 % of ANNNNAAN 8-mers	0.0604 % of ANNNNAAN 8-mers	0.0632 % of ANNNNAAN 8-mers	0.0611 % of ANNNNAAN 8-mers
AGCTGAAT	0.0561 % of ANNNNAAN 8-mers	0.0725 % of ANNNNAAN 8-mers	0.0492 % of ANNNNAAN 8-mers	0.0471 % of ANNNNAAN 8-mers
AGGTTAAA	0.0545 % of ANNNNAAN 8-mers	0.0731 % of ANNNNAAN 8-mers	0.0578 % of ANNNNAAN 8-mers	0.052 % of ANNNNAAN 8-mers
ATCCGAAC	0.0217 % of ANNNNAAN 8-mers	0.0219 % of ANNNNAAN 8-mers	0.0238 % of ANNNNAAN 8-mers	0.0198 % of ANNNNAAN 8-mers
ACGGCAAT	0.0332 % of ANNNNAAN 8-mers	0.0368 % of ANNNNAAN 8-mers	0.0336 % of ANNNNAAN 8-mers	0.0289 % of ANNNNAAN 8-mers
ACGCGAAT	0.0389 % of ANNNNAAN 8-mers	0.0512 % of ANNNNAAN 8-mers	0.0336 % of ANNNNAAN 8-mers	0.0371 % of ANNNNAAN 8-mers
AGACCAAA	0.0179 % of ANNNNAAN 8-mers	0.0213 % of ANNNNAAN 8-mers	0.0246 % of ANNNNAAN 8-mers	0.0239 % of ANNNNAAN 8-mers
ATGTTAAG	0.128 % of ANNNNAAN 8-mers	0.146 % of ANNNNAAN 8-mers	0.0835 % of ANNNNAAN 8-mers	0.0966 % of ANNNNAAN 8-mers
ATGGGAAC	0.0496 % of ANNNNAAN 8-mers	0.0443 % of ANNNNAAN 8-mers	0.0488 % of ANNNNAAN 8-mers	0.0421 % of ANNNNAAN 8-mers
AACATAAA	0.101 % of ANNNNAAN 8-mers	0.125 % of ANNNNAAN 8-mers	0.0527 % of ANNNNAAN 8-mers	0.0627 % of ANNNNAAN 8-mers
ATTCGAAC	0.0351 % of ANNNNAAN 8-mers	0.046 % of ANNNNAAN 8-mers	0.0324 % of ANNNNAAN 8-mers	0.0396 % of ANNNNAAN 8-mers
AACTCAAC	0.0168 % of ANNNNAAN 8-mers	0.0288 % of ANNNNAAN 8-mers	0.0172 % of ANNNNAAN 8-mers	0.0182 % of ANNNNAAN 8-mers
AGACTAAG	0.0278 % of ANNNNAAN 8-mers	0.0328 % of ANNNNAAN 8-mers	0.03 % of ANNNNAAN 8-mers	0.0314 % of ANNNNAAN 8-mers
